# Measured values reported in ChEMBL document CHEMBL4888484, “Replenishing the malaria drug discovery pipeline: Screening and hit evaluation of the MMV Hit Generation Library 1 (HGL1) against asexual blood stage Plasmodium falciparum ,using a nano luciferase reporter read-out” (2022).
# Hit rate of the full screen: of about 4,800 compounds, about 410 (8.5%) showed an effect of 50% or more. This excerpt belongs to a sample that is enriched for strong results.
# Tested on: Plasmodium falciparum
# Test: Confirmatory screen in NF54 pLDH assay, in single point, at 2uM, 72h
# Format: functional, Erythrocyte
# Conditions: timepoint 72 hour
row,Structure (SMILES),% Inhibition
1,C[C@H](Nc1ccc(N2CCOCC2)nc1)c1cccc(CO)c1,11%
2,CC1CC(C)CN(C(=O)c2cc(NC(=O)c3ccccc3)n(C)n2)C1 (configuration not stated),-14%
3,N#Cc1ccc(NC(=O)[C@](F)(OC(F)(F)C(F)(F)C(F)(F)F)C(F)(F)F)cc1,-2%
4,COc1ccc(NC(=O)N2CC[C@H](CC(=O)NCc3ccccc3)C2)cc1OC,-11%
5,Cc1nnc(Cn2nnc(C(=O)NCC3(CC(C)C)CCC3)c2C)o1,-24%
6,COc1ccc(C(=O)N2CC[C@H](c3nc(C4CCOCC4)no3)C2)cc1OC,11%
7,Clc1ccc(-c2noc(CN(Cc3cccs3)Cc3cccs3)n2)cc1,6%
8,Brc1cncnc1NC1CC1,9%
9,Cc1cc(C)cc(-n2c(=O)c3sccc3n(CC(=O)NCc3ccccc3Cl)c2=O)c1,-17%
10,COc1cc([C@H]2CC(=O)Nc3c2cnn3C)ccc1OCc1ccccc1,-8%
11,CC(C)OC[C@@H](O)CN1CC(C2CCC2)C1,-19%
12,COC(=O)C1=C(C(=O)OC)SC(=C2C(=S)C(C)(C)N(C(=O)COc3ccc4ccccc4c3)c3ccccc32)S1,7%
13,CC(=O)N1CCCN(C(=O)c2ccccc2)CCNC(=O)[C@@H]2CCC[C@@H]21,9%
14,O=C(Cc1ccc(N(Cc2cccc(F)c2)C(=O)c2cccc(F)c2)cc1)NCCN1CCCCC1,29%
15,CN1CCC(=O)Nc2cc(C(=O)NCCS(=O)(=O)NCC3CCC3)ccc21,6%
16,CC[C@H](O)CN1CCC(Nc2ncnc3cc(Cl)ccc23)CC1,75%
17,O=C(CCC1CCCCC1)Nc1ncccn1,-9%
18,Cc1nn(C(C)(C)C)c2nc(C3CC3)cc(C(=O)N(C)c3ccccc3)c12,87%
19,CC(C)C(NC(=O)c1ccccc1F)C(=O)NC1CCC(N(C)C)C1 (configuration not stated),-9%
20,Cc1cccc(CNC(=O)NC2CCOC2c2ccc(Cl)cc2)n1 (configuration not stated),-15%
21,COc1nc(NC[C@H]2CCCN2C(C)C)ncc1F,83%
22,CCN1C(=O)Cc2cc(NC(=O)c3ccc(Br)o3)ccc21,12%
23,CCN(CC)C(=O)c1cnc2snc(C)c2c1N1CCC(C(=O)Nc2c(C)cc(C)cc2C)CC1,34%
24,COc1ccc(-c2cc3n(n2)C[C@@](C)(C(=O)NCc2ccccc2)N(Cc2ccc4c(c2)OCO4)C3=O)cc1,39%
25,CN(Cc1ccccc1)C(=O)C[C@H]1CCN(C(=O)NC2CCCC2)C1,2%
26,O=C(CN1CCOC2CCCCC21)N1CCOC2CCCCC21 (configuration not stated),-9%

row,Structure (SMILES),% Inhibition
1,Cc1ccc(Oc2cc(C#N)c(C#N)cc2N2CCOCC2)cc1C,-9%
2,COc1nc(NC2CCS(=O)(=O)CC2)ncc1F,77%
3,Cc1cccn2cc(CN(C)[C@H](c3ccccn3)C3CC3)nc12,4%
4,COc1cccc(NC(=O)c2ccc3c(c2)N(C)[C@@H]2CCCCCN2C3=O)c1,9%
5,COC(=O)c1cc(NC(=O)N2CCO[C@H](C(=O)OC)C2)c(F)cc1F,6%
6,COc1ccc([C@H](C(=O)Nc2ccc(N(C)C)cc2)N(Cc2ccccc2)C(=O)Cc2ccccc2)cc1OC,-14%
7,COc1ccc(NC(=O)C2=Cc3cc(Cl)cc(OC)c3OC=C2)cc1,-1%
8,O=C(Nc1nc2cccc(Cl)c2o1)c1cccc(F)c1,92%
9,Cc1ccc(COc2cccc(CNC3CC3)c2)cc1,-1%
10,Brc1cc(Br)c2nc(-c3cnccn3)ccc2c1,14%
11,O=c1[nH]nc(-c2ccc3c(c2)CCC3)c2ccccc12,-1%
12,CCc1c(-c2nc(CCN(C)C(=O)c3ccoc3)no2)[nH]c2ccc(C)cc12,-19%
13,Cc1nc(N)nc(C)c1C(=O)Nc1ccc(Nc2ncccn2)cc1,36%
14,COc1ccc(CNCCC2C(C)CN(C)C(C)C2Cc2ccccc2)cc1 (configuration not stated),66%
15,C[C@H](NC(=O)CC1(C)CCCCC1)c1cnn(C)c1,-5%
16,Cc1nc(Cn2nnc(NC(=O)c3cccc(F)c3)c2C)no1,8%
17,O=C(C1CC1c1ccccc1)N(c1ccc(F)cn1)C1CCOCC1 (configuration not stated),7%
18,CCOC(=O)N1CCC(NC(=O)c2cn[nH]c2-c2ccc(OCC)c(Cl)c2)CC1,10%
19,COc1cccc(C(=O)c2c[nH]c(C(=O)NCc3cccc(C(F)(F)F)c3)c2)c1,6%
20,Cc1n(CC(=O)c2ccccc2)c2ccccc2[n+]1CC(=O)c1ccccc1,66%
21,Cc1ccc(C)c(S(=O)(=O)NCCNc2ccc(Nc3ccncc3)nn2)c1,29%
22,CCOC(=O)c1cn(CC)c2cc(NC3CCCCC3)c(F)cc2c1=O,69%
23,Cc1ccc(N2CCN(S(=O)(=O)c3ccccc3)[C@@H](C)C2=O)cc1F,-11%
24,Cc1ccc(C)c(N2CCN(c3ncc4c(=O)n(-c5ccc6c(c5)OCO6)c(=O)[nH]c4n3)CC2)c1,3%
25,Cc1cc(C)nc(-n2nc(-c3ccc(Cl)cc3)c3c2NC(=O)C[C@@H]3c2ccc3c(c2)OCO3)n1,2%
26,CCc1ccc(NC(=O)[C@H](C)N2CCC(NS(=O)(=O)c3cccs3)CC2)cc1,77%

row,Structure (SMILES),% Inhibition
1,CN1CCC(Nc2ncnc3c2cnn3C)C1c1ccc(Cl)cc1 (configuration not stated),12%
2,COCCNc1nc(-c2ccccc2OC)c2c(N)n(-c3ccc(F)cc3)nc2n1,-5%
3,CCOC(=O)NC(c1ccccc1F)C1CCCCC1=O (configuration not stated),1%
4,CC(=O)Nc1ncc(Br)cc1C,3%
5,C[C@@H](CNc1ncc(C(=O)N2CCOCC2)cc1Cl)c1nncn1C,-9%
6,c1cc([C@@H]2CN(Cc3noc(C4CC4)n3)CCO2)cs1,7%
7,CCOCCC1(CN=C(N)N2CCCCC2)CCCC1,5%
8,Cc1cc(C)c(S(=O)(=O)Cc2ccccc2)c(O)n1,12%
9,Cc1nc(-c2ccc3[nH]c(=O)[nH]c3c2)cs1,9%
10,CCn1c(C)c(C)c2cc(C(=O)Nc3cccc(S(=O)(=O)N4CCOCC4)c3)ccc21,4%
11,COc1nc(-c2cccc(C(=O)N3C[C@@H]4CC[C@H](C3)C(=O)N4)c2)ncc1F,85%
12,Cc1noc(OCCc2ccccc2)n1,11%
13,Cc1c(C)n(CC(O)CNC(C)c2ccccc2)c2c(Cl)cccc12 (configuration not stated),73%
14,C[C@H](NC(=O)c1cocn1)c1ccccc1NC(=O)c1cocn1,-7%
15,CC1CC(C(=O)Nc2[nH]c(=O)ncc2F)CC(C)(C)C1 (configuration not stated),84%
16,Cc1[nH]c2nc3ccccc3n2c(=O)c1Cc1ccccc1Cl,-15%
17,CCCn1c(C)cnc1C1CN(S(=O)(=O)c2cc(Cl)ccc2Cl)C1,6%
18,Cc1ncsc1[C@@H]1CC(=O)Nc2nc(N3CCC(C)CC3)nc(O)c21,-19%
19,CCN1C(=O)[C@]2(NC3(CCCCC3)C(=O)N2CC)c2ccccc21,-11%
20,CCc1ccc(CN2C(=O)c3c(C(=O)OC)ncn3C[C@@]2(C)C(=O)NC2CCCCCC2)cc1,14%
21,CS(=O)(=O)n1cnc2cc(F)c(F)cc21,-8%
22,O=C(N[C@@H](N1CCCCC1)C(Cl)(Cl)Cl)c1ccc(Cl)cc1,0%
23,COC1CCCCC1NC(=O)c1ccc(-c2noc(C(F)(F)F)n2)cc1 (configuration not stated),8%
24,Cc1ccc(S(=O)(=O)N2CCC[C@H](C(=O)NCc3cccc(NC(=O)N4CCCC4)c3)C2)s1,8%
25,O=C(c1cnc2ccccc2n1)N1CCCC1,-1%
26,Oc1ccc2cc(CN3CCC[C@H](CN4CCCC4)C3)ccc2c1,97%

row,Structure (SMILES),% Inhibition
1,O=C1CN(C(=O)C2CC2c2ccccc2C(F)(F)F)CCN1 (configuration not stated),-4%
2,COc1cc([C@@H]2C=C(c3ccc(Cl)cc3)Nc3ncnn32)ccc1OCc1ccc(Cl)cc1,4%
3,COc1ccc(NC(=O)CC(C)(C)CC(=O)O)cc1,10%
4,CC[N+](C)(CC)CCOc1cc(C)c2ccccc2n1,40%
5,O=C(CC(F)(F)F)NCc1ccccn1,-21%
6,COc1ccc(OCC(=O)Nc2ccc(N3CCn4c(nc5cc(Cl)ccc54)C3)cc2OC)cc1,-5%
7,CCN1CCN(c2cccc(NC(=O)c3ccc4[nH]c5ccccc5c(=O)c4c3)c2)CC1,100%
8,O=C1c2cc3ccccc3n2C[C@](C(=O)NC2CCCCCCC2)(c2ccccc2)N1Cc1cccc(Cl)c1,-5%
9,O=C(NCCN1CCCC1)c1ccc2c(c1)OCCO2,-7%
10,Nc1ccc(Cc2nnc3n2CCC3)cc1,8%
11,Cc1ccc(NC(=O)Cn2c(C)nc3c(-c4ccccn4)nsc3c2=O)c(C)c1,12%
12,Cc1nc2ccc(Cl)cc2c(-c2ccccc2)c1C1=NN(S(C)(=O)=O)[C@H](c2ccccc2Cl)C1,-14%
13,CCc1ccc(-c2cc3n(n2)C[C@@](C)(C(=O)NC2CCCCC2)N(c2cc(C)cc(C)c2)C3=O)cc1,58%
14,CC(C)(C)CC(=O)Nc1ccc2c(c1)C(N1CCCCC1)=Nc1ccccc1O2,-4%
15,O=C(Nc1nncs1)c1cccc(C(=O)Nc2nncs2)n1,64%
16,COc1cccc(NC(=O)N2CCN(c3nc4ccccc4n(Cc4ccccc4)c3=O)CC2)c1,0%
17,CCC(=O)N(CCN(C)C)Cc1c(-c2ccccc2)noc1N1CCCCC1,13%
18,Cc1ccn(Cc2nc(N)nc(N(C)C)n2)c(=O)c1C#N,4%
19,Cc1ccc2nc(-c3cccc(NC(=O)c4ccc5c(c4)OCO5)c3)oc2c1,-7%
20,O=C(Nc1ccccc1-c1nnc[nH]1)c1ccc(F)c(Cl)c1,2%
21,CC(CNc1ccccn1)N1CCOCC1C (configuration not stated),0%
22,CC[C@](C)(NCC#Cc1ccc(C(F)(F)F)cc1)C(N)=O,5%
23,COc1cccc2c1OCC(=O)N([C@@H](C)c1ccccc1)C2,-12%
24,Cc1ccc(C2=C[C@@H](c3ccc(Cl)cc3)n3nc(NC(=O)c4ccccc4)nc3N2)cc1,90%
